# Source: paper PMC7862700, “An all-to-all approach to the identification of sequence-specific readers for epigenetic DNA modifications on cytosine”
# Columns and labels:
# Experiment in all cases: DAPPL (digital affinity profiling via proximity ligation, sequencing); 10 mM Tris-HCl pH 7.5, 50 mM NaCl, 1 mM DTT, 4% glycerol, room temperature, 30 min; GST-TFs on glutathione beads, 16-mer random dsDNA library, 0.1% formaldehyde crosslink after washing; high values mean tight binding
# Conditions in all cases: protein: recombinant; tags: N-terminal GST; dsDNA, one strand shown
# ELK1 = target: T1, ELK1 (Homo sapiens, UniProt P19419 1-428)
# T1 sequence: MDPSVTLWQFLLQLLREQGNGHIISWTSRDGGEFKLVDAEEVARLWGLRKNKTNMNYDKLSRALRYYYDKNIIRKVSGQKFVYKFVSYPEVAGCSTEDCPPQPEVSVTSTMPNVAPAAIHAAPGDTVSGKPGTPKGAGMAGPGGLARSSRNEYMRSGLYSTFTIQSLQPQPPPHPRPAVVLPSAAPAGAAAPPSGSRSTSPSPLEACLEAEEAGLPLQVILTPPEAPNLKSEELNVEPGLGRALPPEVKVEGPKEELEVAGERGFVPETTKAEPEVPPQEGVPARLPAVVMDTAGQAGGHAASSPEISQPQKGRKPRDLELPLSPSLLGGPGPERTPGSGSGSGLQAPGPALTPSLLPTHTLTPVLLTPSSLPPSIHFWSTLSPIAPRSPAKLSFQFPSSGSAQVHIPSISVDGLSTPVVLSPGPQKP
# How it was run: (§1)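 After expression in yeast as GST fusions, human transcription factors were bound to glutathione beads, DNA-barcoded and mixed with a tag-only sample. The pools were incubated with 200 nmole of a 16-mer random double-stranded DNA library in Tris/NaCl/DTT/glycerol buffer (30 min, room temperature), washed and crosslinked with 0.1% formaldehyde. Proximity ligation with BsaI/T4 ligase ran for 1 h at 37 °C, before PCR amplification and sequencing on an Illumina NextSeq500. Binding signal is a hexamer's read frequency for a factor divided by its frequency for the tag-only sample.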
# GABPA = target: T2, GABPA (Homo sapiens, UniProt Q06546 1-454)
# T2 sequence: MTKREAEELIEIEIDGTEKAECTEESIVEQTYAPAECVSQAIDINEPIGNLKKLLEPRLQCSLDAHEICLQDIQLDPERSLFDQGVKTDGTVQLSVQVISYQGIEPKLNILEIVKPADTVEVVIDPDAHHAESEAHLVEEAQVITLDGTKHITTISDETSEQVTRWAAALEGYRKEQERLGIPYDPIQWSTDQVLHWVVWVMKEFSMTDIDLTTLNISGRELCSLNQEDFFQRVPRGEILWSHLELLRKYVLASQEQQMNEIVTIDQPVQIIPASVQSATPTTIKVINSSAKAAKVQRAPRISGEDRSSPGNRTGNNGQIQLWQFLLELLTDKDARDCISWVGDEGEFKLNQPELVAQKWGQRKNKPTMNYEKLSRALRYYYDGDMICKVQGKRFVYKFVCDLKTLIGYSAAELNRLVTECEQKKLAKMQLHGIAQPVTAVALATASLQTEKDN
# How it was run: as §1
# ERG = target: T3, ERG (Homo sapiens, UniProt P11308 1-479)
# T3 sequence: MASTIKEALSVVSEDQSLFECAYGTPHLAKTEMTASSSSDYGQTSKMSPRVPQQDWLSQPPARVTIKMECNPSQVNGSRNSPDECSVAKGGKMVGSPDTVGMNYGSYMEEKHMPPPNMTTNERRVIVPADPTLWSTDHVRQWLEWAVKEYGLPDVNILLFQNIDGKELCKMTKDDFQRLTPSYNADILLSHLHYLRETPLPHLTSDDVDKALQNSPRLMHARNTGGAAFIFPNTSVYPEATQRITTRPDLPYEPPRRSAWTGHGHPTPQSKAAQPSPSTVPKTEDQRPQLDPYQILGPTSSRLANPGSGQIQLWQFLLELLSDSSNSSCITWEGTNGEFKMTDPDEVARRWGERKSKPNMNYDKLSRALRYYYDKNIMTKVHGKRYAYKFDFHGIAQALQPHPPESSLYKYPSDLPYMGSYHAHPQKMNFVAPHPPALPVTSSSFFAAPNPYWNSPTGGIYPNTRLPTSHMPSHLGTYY
# How it was run: as §1
# ELF1 = ELF1 (Homo sapiens, UniProt P32519 1-619)
# How it was run: as §1
# EHF = target: T4, EHF (Homo sapiens, UniProt Q9NZC4 1-300)
# T4 sequence: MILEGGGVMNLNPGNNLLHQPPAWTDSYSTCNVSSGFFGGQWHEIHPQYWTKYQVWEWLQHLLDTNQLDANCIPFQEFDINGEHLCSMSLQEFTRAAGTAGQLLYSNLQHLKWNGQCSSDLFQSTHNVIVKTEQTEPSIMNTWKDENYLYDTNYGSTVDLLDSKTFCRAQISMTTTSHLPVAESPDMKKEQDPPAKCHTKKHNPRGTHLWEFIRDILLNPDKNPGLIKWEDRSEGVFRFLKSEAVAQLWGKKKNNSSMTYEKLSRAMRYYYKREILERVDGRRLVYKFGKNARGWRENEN
# How it was run: as §1
# SPIB = SPIB (Homo sapiens, UniProt Q01892 1-262)
# How it was run: as §1
# ELK3 = target: T5, ELK3 (Homo sapiens, UniProt P41970 1-407)
# T5 sequence: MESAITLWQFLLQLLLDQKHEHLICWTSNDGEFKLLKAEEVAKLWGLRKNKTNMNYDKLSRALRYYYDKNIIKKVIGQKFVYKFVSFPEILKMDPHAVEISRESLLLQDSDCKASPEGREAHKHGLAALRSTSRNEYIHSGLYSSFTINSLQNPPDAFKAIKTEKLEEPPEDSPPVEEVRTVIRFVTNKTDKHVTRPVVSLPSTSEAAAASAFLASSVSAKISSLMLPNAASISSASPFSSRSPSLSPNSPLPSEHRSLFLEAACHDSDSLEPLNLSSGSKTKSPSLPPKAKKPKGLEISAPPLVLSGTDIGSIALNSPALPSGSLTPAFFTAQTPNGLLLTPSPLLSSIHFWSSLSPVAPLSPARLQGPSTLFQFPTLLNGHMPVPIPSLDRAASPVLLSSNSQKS
# How it was run: as §1
# ETV5 = ETV5 (Homo sapiens, UniProt P41161 1-510)
# How it was run: as §1
# SPIC = target: T6, SPIC (Homo sapiens, UniProt Q8N5J4 1-248)
# T6 sequence: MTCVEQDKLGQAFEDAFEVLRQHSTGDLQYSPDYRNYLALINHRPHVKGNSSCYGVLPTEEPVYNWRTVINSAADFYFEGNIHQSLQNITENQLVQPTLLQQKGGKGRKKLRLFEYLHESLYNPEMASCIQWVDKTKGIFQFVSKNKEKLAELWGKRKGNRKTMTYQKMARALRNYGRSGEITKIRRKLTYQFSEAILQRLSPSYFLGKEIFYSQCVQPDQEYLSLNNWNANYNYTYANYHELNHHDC
# How it was run: as §1
# ELF3 = target: T7, ELF3 (Homo sapiens, UniProt P78545 1-371)
# T7 sequence: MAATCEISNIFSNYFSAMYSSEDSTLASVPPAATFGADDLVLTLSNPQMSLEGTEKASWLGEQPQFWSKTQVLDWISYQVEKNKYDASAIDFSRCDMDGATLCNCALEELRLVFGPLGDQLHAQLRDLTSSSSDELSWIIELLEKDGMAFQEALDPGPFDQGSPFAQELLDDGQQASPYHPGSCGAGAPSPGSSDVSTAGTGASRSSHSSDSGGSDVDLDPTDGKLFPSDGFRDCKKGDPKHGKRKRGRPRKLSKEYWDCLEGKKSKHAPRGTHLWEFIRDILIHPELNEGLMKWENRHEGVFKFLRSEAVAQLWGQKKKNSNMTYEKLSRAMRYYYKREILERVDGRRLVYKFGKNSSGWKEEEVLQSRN
# How it was run: as §1
# ETV1 = ETV1 (Homo sapiens, UniProt P50549 1-477)
# How it was run: as §1
# ERF = target: T8, ERF (Homo sapiens, UniProt P50548 1-548)
# T8 sequence: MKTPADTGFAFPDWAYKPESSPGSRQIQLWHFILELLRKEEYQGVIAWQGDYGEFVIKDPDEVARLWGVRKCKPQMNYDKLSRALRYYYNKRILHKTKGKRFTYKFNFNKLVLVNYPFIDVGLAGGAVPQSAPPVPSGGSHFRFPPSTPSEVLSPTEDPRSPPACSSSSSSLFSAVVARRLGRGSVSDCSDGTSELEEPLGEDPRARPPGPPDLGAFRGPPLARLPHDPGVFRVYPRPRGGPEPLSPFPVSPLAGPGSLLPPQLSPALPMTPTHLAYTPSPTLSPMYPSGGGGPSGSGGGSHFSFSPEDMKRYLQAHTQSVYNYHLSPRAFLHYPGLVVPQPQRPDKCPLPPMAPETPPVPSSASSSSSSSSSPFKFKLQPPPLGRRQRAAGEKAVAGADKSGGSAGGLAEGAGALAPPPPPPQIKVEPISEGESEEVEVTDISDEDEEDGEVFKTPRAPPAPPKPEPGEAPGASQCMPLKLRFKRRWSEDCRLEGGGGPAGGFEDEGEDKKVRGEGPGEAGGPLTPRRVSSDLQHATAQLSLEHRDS
# How it was run: as §1
# ETV3L = target: T9, ETV3L (Homo sapiens, UniProt Q6ZN32 1-361)
# T9 sequence: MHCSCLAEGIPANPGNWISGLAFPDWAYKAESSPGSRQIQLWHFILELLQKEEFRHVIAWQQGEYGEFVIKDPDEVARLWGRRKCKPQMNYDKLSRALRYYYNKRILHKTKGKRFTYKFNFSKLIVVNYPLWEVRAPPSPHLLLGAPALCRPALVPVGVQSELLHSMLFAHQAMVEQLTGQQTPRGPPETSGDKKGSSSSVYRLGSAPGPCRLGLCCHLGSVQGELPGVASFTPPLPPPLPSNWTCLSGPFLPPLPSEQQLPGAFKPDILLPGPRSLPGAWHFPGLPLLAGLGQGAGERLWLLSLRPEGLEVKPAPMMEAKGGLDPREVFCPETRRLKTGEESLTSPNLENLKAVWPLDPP
# How it was run: as §1
# ETS2 = target: T10, ETS2 (Homo sapiens, UniProt P15036 1-469)
# T10 sequence: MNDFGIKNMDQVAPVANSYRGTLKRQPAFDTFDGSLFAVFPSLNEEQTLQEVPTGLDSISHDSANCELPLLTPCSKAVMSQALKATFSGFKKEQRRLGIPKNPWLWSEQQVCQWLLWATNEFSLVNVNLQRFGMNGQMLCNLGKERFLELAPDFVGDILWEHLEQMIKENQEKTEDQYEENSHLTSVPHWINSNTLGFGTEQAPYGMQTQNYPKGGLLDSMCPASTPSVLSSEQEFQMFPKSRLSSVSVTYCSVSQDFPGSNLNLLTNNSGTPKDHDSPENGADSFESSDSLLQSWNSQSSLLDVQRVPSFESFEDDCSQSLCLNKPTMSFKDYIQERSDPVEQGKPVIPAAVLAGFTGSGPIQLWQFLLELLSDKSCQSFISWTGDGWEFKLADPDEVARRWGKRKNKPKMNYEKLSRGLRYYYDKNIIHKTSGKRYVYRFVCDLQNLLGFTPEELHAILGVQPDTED
# How it was run: as §1
# SPDEF = target: T11, SPDEF (Homo sapiens, UniProt O95238 1-335)
# T11 sequence: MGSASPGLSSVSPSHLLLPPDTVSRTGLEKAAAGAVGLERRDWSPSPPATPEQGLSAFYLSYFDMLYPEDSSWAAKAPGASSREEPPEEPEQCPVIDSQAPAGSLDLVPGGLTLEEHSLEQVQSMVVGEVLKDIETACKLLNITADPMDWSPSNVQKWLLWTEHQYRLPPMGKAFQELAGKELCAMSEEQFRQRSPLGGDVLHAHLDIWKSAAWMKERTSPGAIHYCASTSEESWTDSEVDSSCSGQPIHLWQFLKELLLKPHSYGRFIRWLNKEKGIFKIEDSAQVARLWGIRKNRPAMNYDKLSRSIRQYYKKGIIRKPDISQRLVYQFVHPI
# How it was run: as §1
# ETV3 = target: T12, ETV3 (Homo sapiens, UniProt P41162-2 1-143)
# T12 sequence: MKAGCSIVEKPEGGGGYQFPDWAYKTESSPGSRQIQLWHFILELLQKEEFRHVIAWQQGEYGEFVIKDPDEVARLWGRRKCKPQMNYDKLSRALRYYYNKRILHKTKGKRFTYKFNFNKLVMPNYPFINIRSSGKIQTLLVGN
# How it was run: as §1
# ETV6 = ETV6 (Homo sapiens, UniProt P41212 1-452)
# How it was run: as §1
# Chain of ETV6 (P41212 whole entry): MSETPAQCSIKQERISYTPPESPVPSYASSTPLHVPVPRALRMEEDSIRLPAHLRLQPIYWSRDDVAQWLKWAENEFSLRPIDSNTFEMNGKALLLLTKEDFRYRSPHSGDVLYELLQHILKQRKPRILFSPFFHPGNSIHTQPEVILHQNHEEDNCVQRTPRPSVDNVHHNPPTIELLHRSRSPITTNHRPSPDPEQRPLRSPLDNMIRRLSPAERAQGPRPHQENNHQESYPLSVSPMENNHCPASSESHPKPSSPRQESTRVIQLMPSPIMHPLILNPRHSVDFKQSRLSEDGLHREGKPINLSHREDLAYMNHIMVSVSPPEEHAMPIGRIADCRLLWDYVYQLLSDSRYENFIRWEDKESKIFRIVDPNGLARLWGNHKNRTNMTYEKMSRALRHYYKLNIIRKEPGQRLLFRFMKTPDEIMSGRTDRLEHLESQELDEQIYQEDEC
# Chain of ELF1 (P32519 whole entry): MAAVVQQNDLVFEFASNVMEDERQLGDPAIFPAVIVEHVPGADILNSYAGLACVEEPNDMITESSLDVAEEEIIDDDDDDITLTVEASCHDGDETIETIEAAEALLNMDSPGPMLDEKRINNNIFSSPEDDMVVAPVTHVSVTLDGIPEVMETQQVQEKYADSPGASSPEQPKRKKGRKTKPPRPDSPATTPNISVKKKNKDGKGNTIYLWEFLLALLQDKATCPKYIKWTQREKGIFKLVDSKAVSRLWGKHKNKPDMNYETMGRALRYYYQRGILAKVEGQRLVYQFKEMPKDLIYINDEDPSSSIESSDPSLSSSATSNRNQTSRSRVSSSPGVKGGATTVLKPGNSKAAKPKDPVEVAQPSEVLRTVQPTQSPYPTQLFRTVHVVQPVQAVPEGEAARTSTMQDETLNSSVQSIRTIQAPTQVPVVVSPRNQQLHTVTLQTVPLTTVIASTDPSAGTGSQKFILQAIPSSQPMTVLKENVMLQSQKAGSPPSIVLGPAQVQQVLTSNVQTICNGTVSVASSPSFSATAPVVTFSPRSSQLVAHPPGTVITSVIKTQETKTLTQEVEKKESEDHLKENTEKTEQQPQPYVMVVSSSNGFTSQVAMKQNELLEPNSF
# Chain of SPIB (Q01892 whole entry): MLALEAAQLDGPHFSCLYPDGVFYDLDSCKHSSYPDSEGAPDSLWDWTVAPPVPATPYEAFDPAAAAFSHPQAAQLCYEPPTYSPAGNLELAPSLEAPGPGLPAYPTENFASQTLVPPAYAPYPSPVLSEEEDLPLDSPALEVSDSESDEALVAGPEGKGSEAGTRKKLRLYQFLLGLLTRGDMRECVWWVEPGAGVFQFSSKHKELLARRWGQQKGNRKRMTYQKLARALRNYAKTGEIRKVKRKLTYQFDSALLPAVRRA
# Chain of ETV1 (P50549 whole entry): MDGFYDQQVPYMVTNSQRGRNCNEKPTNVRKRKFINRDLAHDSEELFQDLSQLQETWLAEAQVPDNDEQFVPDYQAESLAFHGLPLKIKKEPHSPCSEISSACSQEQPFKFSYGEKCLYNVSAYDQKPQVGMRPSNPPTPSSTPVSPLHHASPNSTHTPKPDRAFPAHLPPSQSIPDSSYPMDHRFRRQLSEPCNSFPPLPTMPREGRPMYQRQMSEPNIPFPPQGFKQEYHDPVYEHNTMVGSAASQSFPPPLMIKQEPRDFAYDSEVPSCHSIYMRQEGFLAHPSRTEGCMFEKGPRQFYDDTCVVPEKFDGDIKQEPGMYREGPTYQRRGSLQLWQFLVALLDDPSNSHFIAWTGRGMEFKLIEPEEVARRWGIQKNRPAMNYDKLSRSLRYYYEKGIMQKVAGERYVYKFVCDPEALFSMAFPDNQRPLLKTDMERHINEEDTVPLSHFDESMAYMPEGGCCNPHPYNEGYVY
# Chain of ETV5 (P41161 whole entry): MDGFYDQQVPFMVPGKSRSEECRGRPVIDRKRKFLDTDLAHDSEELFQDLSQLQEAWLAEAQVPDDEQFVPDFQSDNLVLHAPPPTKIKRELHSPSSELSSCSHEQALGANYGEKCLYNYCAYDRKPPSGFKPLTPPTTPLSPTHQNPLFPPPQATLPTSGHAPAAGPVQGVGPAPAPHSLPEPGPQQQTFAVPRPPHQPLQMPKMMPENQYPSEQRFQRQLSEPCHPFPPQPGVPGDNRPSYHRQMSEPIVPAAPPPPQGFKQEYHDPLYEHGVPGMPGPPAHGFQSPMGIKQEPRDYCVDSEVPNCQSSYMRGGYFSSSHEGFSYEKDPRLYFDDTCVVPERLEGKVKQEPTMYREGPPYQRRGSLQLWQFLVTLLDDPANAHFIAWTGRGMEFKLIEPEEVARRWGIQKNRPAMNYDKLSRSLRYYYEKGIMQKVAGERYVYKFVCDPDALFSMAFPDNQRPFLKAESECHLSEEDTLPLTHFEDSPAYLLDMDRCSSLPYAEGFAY
sequence,measurement,setting,value
AACGCA,binding signal,ELK1,"1.03 fold enrichment (6-mer frequency, TF over GST control)"
same,binding signal,GABPA,"1.06 fold enrichment (6-mer frequency, TF over GST control)"
same,binding signal,ERG,"1.13 fold enrichment (6-mer frequency, TF over GST control)"
same,binding signal,ELF1,"1.06 fold enrichment (6-mer frequency, TF over GST control)"
same,binding signal,EHF,"1.04 fold enrichment (6-mer frequency, TF over GST control)"
same,binding signal,SPIB,"1.04 fold enrichment (6-mer frequency, TF over GST control)"
same,binding signal,ELK3,"1.06 fold enrichment (6-mer frequency, TF over GST control)"
same,binding signal,ETV5,"1.09 fold enrichment (6-mer frequency, TF over GST control)"
same,binding signal,SPIC,"1.02 fold enrichment (6-mer frequency, TF over GST control)"
same,binding signal,ELF3,"1.03 fold enrichment (6-mer frequency, TF over GST control)"
same,binding signal,ETV1,"1.09 fold enrichment (6-mer frequency, TF over GST control)"
same,binding signal,ERF,"1.16 fold enrichment (6-mer frequency, TF over GST control)"
same,binding signal,ETV3L,"1.03 fold enrichment (6-mer frequency, TF over GST control)"
same,binding signal,ETS2,"1.1 fold enrichment (6-mer frequency, TF over GST control)"
same,binding signal,SPDEF,"1.05 fold enrichment (6-mer frequency, TF over GST control)"
same,binding signal,ETV3,"1.03 fold enrichment (6-mer frequency, TF over GST control)"
same,binding signal,ETV6,"1.06 fold enrichment (6-mer frequency, TF over GST control)"
